The values below come from the supplement of paper PMC11417369.

± gives the standard deviation of the averaged measurements. The full ranking holds about 25,000 sequences; the median of “ln(normalized median fluorescence intensity)” is about 8.6, and the highest 2% start at about 10. For the sample, the highest values were picked, then their nearest neighbours and some sequences at random.

This experiment has as its system PfAP2-EXP AP2 domain (GST-tagged). The experiment in a line: gcPBM binding intensity (ln(normalized median fluorescence intensity)); higher = stronger DNA binding. Put shortly: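 After 1 h on an Agilent 4 × 180k array of primer-extended double-stranded 36-bp intergenic genomic probes and negative controls, bound GST-tagged P. falciparum DNA-binding domains were detected with Alexa488 anti-GST antibody and scanned at 488 nm. The domains had been expressed in E. coli, and binding took place in 1× PBS with 1% milk, 0.2 mg/ml BSA, 0.5% salmon testes DNA and 0.03% Triton X-100. Binding intensity is the highest Masliner-normalised natural-log median intensity across replicate spots of either probe orientation.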
With “TATCATTTATATATGTGTACTTATTTATTTATTTAT [XGTACX_site7961]”, the “gcPBM binding intensity (ln)” value stood at 8.82 ± 0.45.
The figure for “TTAAAGGGAATGTATACACACGTTTCTCTATGTTAT [CACACA_site4793]” is 8.59 ± 0.31; for “ATTTTGTTATGAAACACACACATATAAATATAAATA [CACACA_site7679]” it is 8.51 ± 0.3.
The figure for “TAGCCATTTTTATATTGTACTTATATAATCACATTT [XGTACX_site4407]” is 8.72 ± 0.4.
In the case of “GTAATATATACAAAATGTACAAAACAATAACATGAT [XGTACX_site8575]”, the “gcPBM binding intensity (ln)” value is 8.8 ± 0.39.
For “CATATTTGTTGACACACACACATATTTATATAAATA [CACACA_site7648]”, the “gcPBM binding intensity (ln)” value was 8.74 ± 0.4.
In the case of “AAAAAAAAAAATATCACACACACATAAATATAAACC [CACACA_site2278]”, the “gcPBM binding intensity (ln)” value was 8.77 ± 0.49.
Regarding “TTAACCTTTATATAATACGTATCATCCTCATATATA [CACACA_negctrl_site86]”, the “gcPBM binding intensity (ln)” value was determined as 8.95 ± 0.61.
Turning to “ATAATTAATGATGTATGTACGGAATTTATATATTTG [XGTACX_site5685]”, the “gcPBM binding intensity (ln)” value stood at 8.4 ± 0.33.
With “TAATTTCTTATGTATTGTACATATAATATATGATAT [XGTACX_site4898]” the figure was 8.52 ± 0.41; with “AAATTCATATGAATTTGTACGGACATAAATATCTTC [XGTACX_site1838]”, 8.62 ± 0.33.
For “CATAAACTTTTTAACACACACTTATATATATATATA [CACACA_site4747]”, the “gcPBM binding intensity (ln)” value was 10.3 ± 0.23.
The figure for “AAGTTTTTTTCTTTTTTTCTCTCTTTTTTTTTTTTT [XGTACX_negctrl_site613]” is 8.19 ± 0.51.
Consider “ACCTGTAAAAATGTTTATATATATATATATATATAT [CACACA_negctrl_site1500]”, for which the “gcPBM binding intensity (ln)” value worked out at 10.3 ± 0.37.
The figure for “CAAAATTAATAAGTCACACACACATATATAATATAT [CACACA_site798]” is 8.73 ± 0.45; for “TATAAAATAAAAGTAAATATATATATATATATATAT [TGCATGCA_negctrl_site208]” it is 10.1 ± 0.3; for “TAACAAGGTTTATATGCATGCAAACATAACCAAAAA [TGCATGCA_site824]” it is 9.96 ± 0.23.
With “ATAATAATTTAATACATACACACGTATATCTTTTTT [CACACA_site2041]”, the “gcPBM binding intensity (ln)” value came to 8.45 ± 0.4.
The figure for “AAAAAAAAAAAAATTGCATGTAAATGAAATAATAAA [TGCATGCA_site116]” is 8.89 ± 0.2; for “TTCTTTGTTTTTTTTTTTTTTTTAAAAGATAATATT [XGTACX_negctrl_site381]” it is 8.43 ± 0.25; for “TAATATTTATTCTATTGTACATAAAATATATATATA [XGTACX_site7132]” it is 9.225 ± 0.078.
With “CCTTGCCCCAGGAGTTCACACACATAATAGATTGTC [CACACA_site8138]” the figure was 8.82 ± 0.64; with “TACAGATATTATTGCACACATATAAAATACCCCCAA [CACACA_site6014]”, 9.53 ± 0.33.
With TATATATAAATATATGTGCACTTTTTATATTTATAT the figure was 9.06 ± 0.099; with “TTTTTTTTTATATTTAGTACATATATATTATTATAT [XGTACX_site3334]”, 8.39 ± 0.31.
Regarding TAATTTCTTTAGGGGGTGCTTTTATAGTTTTTATTA, the “gcPBM binding intensity (ln)” value came out at 10.4 ± 0.54.
As for CATATTATTATTTTGGTGCATACTTATATATATTTT, the “gcPBM binding intensity (ln)” value was 8.75 ± 0.31.
With “TATATATATACTTAATGTACATATATATATATATAT [XGTACX_site3102]” the figure was 10.3 ± 0.2; with ATTTTCATGATAAAGGTGCAATTATTTTTATAAGAA, 8.74 ± 0.13.
The figure for “TGAAAAAATATAATTTGTACATATCAGGCAAAAATG [XGTACX_site1824]” is 8.68 ± 0.38; for “TAAAAAAAAAAAAAAAGTACACACATACATATAAAT [XGTACX_site3752]” it is 8.61 ± 0.44; for “ATCTATGAAAAAGGTACATGCAATAAAGAAACATAT [TGCATGCA_site805]” it is 9.54 ± 0.45.
For the sequence “TCCTTTTTTTTTTATGCACACACAATTATACATTCC [CACACA_site9287]”, the “gcPBM binding intensity (ln)” value was determined as 9.06 ± 0.4.
The figure for “TTAAAACATATTTTGAATTAATATATTTTAATATTA [XGTACX_negctrl_site148]” is 7.72 ± 0.39.
Take “TACACATACAGACATACACACATACACATATACACA [CACACA_site6918]”: the “gcPBM binding intensity (ln)” value is 8.66 ± 0.38.
With “AAATTATTAAAAAAAAGTACATATATATATATATAT [XGTACX_site8313]” the figure was 10.4 ± 0.25; with “TACGTTCTGATATATACACACCTGGTATTAATTATG [CACACA_site7113]”, 8.93 ± 0.46.
Regarding “TTTTGTTTGTTCGTGACTACATTATGTTGTAAATAC [CACACA_negctrl_site604]”, the “gcPBM binding intensity (ln)” value worked out at 8.78 ± 0.38.
The figure for “CACAAATATACAAATACACACAAATATACAAATACA [CACACA_site2385]” is 8.7 ± 0.41; for “ACATATATATAAAGGTGTACACATATATATATATAT [XGTACX_site4779]” it is 10.2 ± 0.71; for “ATATATATATATATATGTACATATGTTAGGATCAAA [XGTACX_site8626]” it is 10.2 ± 0.33.
In the case of “TATATCTGTATCATTACACACATGTATACTTATTTG [CACACA_site6134]”, the “gcPBM binding intensity (ln)” value was 8.74 ± 0.43.
For the sequence “ATTACATGCAATATATGTACGTAATATATATATATA [XGTACX_site2300]”, the “gcPBM binding intensity (ln)” value amounted to 9.91 ± 0.38.
Consider “CCTTACTTCTTATAAAGTACCCAATGATATACATTA [XGTACX_site1554]”, for which the “gcPBM binding intensity (ln)” value is 8.41 ± 0.31.
Consider “CCTAAAGTGTAAAATTCACACACATATATATATATA [CACACA_site8385]”, for which the “gcPBM binding intensity (ln)” value was determined as 10.2 ± 0.44.
With “AAAAATACCTTATATATACACACTATGTTTTTCTTT [CACACA_site1192]” the figure was 8.71 ± 0.28; with “TTTCAAAAATGAGTTACACACACACGGATATAAATA [CACACA_site7116]”, 8.88 ± 0.56; with “AAAATAAAATTAGTTGCATGCAACTTAAACAGAAAT [TGCATGCA_site860]”, 10.3 ± 0.35.
The figure for “TTGGTGATATTTTTCTCACACATTTACCAGAGATGT [CACACA_site4684]” is 8.44 ± 0.37; for “ATATTCATATATACTTCACACACATTTTATCATTCA [CACACA_site8784]” it is 8.71 ± 0.39; for “CCAATACATAGAAACTGTACATTATGCATTATACAC [XGTACX_site3531]” it is 8.79 ± 0.28.
Turning to “TAAAAGTTCACCTGTACACACATATAAATATGTACA [CACACA_site6901]”, the “gcPBM binding intensity (ln)” value was 8.47 ± 0.33.
As to “TAGTTGTGAGTTACATGTACATGTATTTATTTTTTA [XGTACX_site7088]”, the “gcPBM binding intensity (ln)” value stood at 8.88 ± 0.47.
The figure for “GTGAAATTATATTTTTGTACATATATTATATATTAT [XGTACX_site3387]” is 8.52 ± 0.32.
The figure for “ATAATATTATTATAATGTACATATTTCGATATAAAT [XGTACX_site8808]” is 8.61 ± 0.42; for “TTTTTTCTTTCTTTCAAACACACATTAATTTTATTC [CACACA_site2733]” it is 8.66 ± 0.49.
With “TGATAATTTCATTTTGCATGTGACAATACAAGATGT [TGCATGCA_site203]” the figure was 8.59 ± 0.18.
